From PubChem BioAssay
This is a sample that favours compounds with a hit; in the whole collection about 3.4% have one here.
HIV Env fusion – inhibitors of HIV Env-mediated cell fusion. inhibition, % at 12.3 µM. HeLa-JRFL Env/CEM21 cell fusion, luciferase. 360,000 compounds, 1.1% hits;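 active means mean replicate inhibition score of at least 50 and every replicate individually at or above 50; inconclusive means only one of the two criteria met; inactive means mean below 50 and not all replicates reaching 50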;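 further: 0% = plate neutral controls and 100% = maraviroc near 300 nM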
Wnt act – Wnt/beta-catenin pathway activation; activation, % at 9.35 µM; Wnt/beta-catenin reporter cell assay, activator, plate reader; AID 743398; 300,000 compounds, 1.2% hits; in the data active means activation above about 30%, passing the limit was not always enough; inconclusive means no clear call, values can overlap the other calls;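 further: 0% = neutral control wells and 100% = positive control wells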
MITF act – increases MITF-driven TRPM1 promoter luciferase signal; activation, % at 12.5 µM; SK-MEL-5 TRPM1-promoter luciferase, 24 h; % of positive control, neutral wells = 0; 300,000 compounds, 0.75% hits; AID 588334;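 active means mean activation of at least 80% with every replicate also reaching 80%; inconclusive means mean reaches 80% but some replicate falls short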;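 further: 0% = neutral control wells and 100% = parthenolide positive control wells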
esBAF inh – blocks esBAF chromatin remodeling in mouse ES cells; reporter increase, % at 12.5 µM; 350,000 compounds, 2% hits; AID 602393; Bmi1-luciferase knock-in reporter, 24 h; 100% = twice the neutral-well signal; in the data active means activation above about 40%; inconclusive means no clear call, values can overlap the other calls;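 further: 0% = median of the plate's neutral control wells and 100% = double that signal; a rise in the Bmi1 reporter signal indicates esBAF inhibition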
miR122 inh – blocks miR-122 activity in Huh7 sensor cells; AID 602342; 340,000 compounds, 0.3% hits; activation (reporter increase), % at 12.5 µM; Huh7 miR-122 Renilla luciferase sensor, 48 h; neutral wells = 0, positive control = 100;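 active means mean replicate activation score at least 90 and every replicate individually at or above 90; inconclusive means only one of the two criteria met; inactive means neither criterion met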;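 further: higher luciferase means less miR-122 activity so hits act as miR-122 inhibitors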
esBAF Ring1 qPCR – esBAF inhibition confirmed by Ring1 de-repression | shares compounds with esBAF inh | mouse ESC E14, Ring1 mRNA RT-qPCR fold change | fold change at 33 µM | 550 tested, under 10 active | AID 743176;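 active means Ring1 gene expression raised more than 2-fold over untreated cells in both replicates at either tested dose; inconclusive means only one replicate above 2-fold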;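 further: Ring1 transcript normalised to actin housekeeping signal by TaqMan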
esBAF Fgf4 qPCR – represses Fgf4 in mouse ESCs, confirming esBAF inhibition; AID 743177; 550 compounds, 4% hits; mouse ESC E14, Fgf4 mRNA qPCR fold change; stronger effect = lower value; Fgf4 expression fold change at 33 µM; shares compounds with esBAF inh;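 active means Fgf4 expression under 0.8 fold of control in both repeat measurements at one or both tested doses; inconclusive means under 0.8 fold in just a single repeat measurement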;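 further: Fgf4 transcript normalised to actin in duplex TaqMan qPCR; cells exposed to compound for 24 h before lysis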
esBAF Bmi1 qPCR – confirmation of esBAF inhibitors: Bmi1 de-repression in mouse ESCs. shares compounds with esBAF inh. mouse ESE14 ES cells, Bmi1 mRNA qPCR fold; stronger effect = higher value. fold change at 33 µM. 550 tested, under 10 active. AID 743180;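 active means Bmi1 expression fold change above 6 at either tested concentration, seen in replicate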
A549 tox SP – kills or reduces viability of A549 cells. cell viability change % (negative = cytotoxic), % at 25 µM, hits read low. shares compounds with esBAF inh. 550 tested, under 10 active. A549 cytotoxicity, plate reader. AID 743188; call rule not given here
HepG2 cytotox SP – kills or reduces viability of HepG2 cells. AID 743189. shares compounds with esBAF inh. activity change, negative = inhibition, % at 25 µM. 550 compounds, 4% hits. HepG2 cytotoxicity, plate reader; stronger effect = lower value; in the data active means activity change below about -50%
HEK293 cytotox SP – kills or reduces viability of HEK293 cells; 550 compounds, 3% hits; activity change, negative = inhibition, % at 25 µM, hits read low; HEK293 cytotoxicity, plate reader; shares compounds with esBAF inh; in the data active means activity change below about -38%, passing the limit was not always enough
Numbers without * were called inactive; ? = inconclusive; / = no result shown; [ ] = remark or other dose.

SMILES	HIV Env fusion	Wnt act	MITF act	esBAF inh	miR122 inh	esBAF Ring1 qPCR	esBAF Fgf4 qPCR	esBAF Bmi1 qPCR	A549 tox SP	HepG2 cytotox SP	HEK293 cytotox SP
O=C(c1ccncc1)N(c1ccc(N2CCOCC2)cc1)C(c1ccccc1)c1nc2ccccc2[nH]1 (stereo unspecified)	/	-2	/	48*	1	1.1	1.1	1.4	1	-9	-5
CC(C)CN1C(=O)c2ccc(C(=O)Nc3nccs3)cc2C1=O	/	/	34	63*	-4	0.95	0.98	1.4	-14	-34	-19
CCc1sc(C(=O)Nc2ccc3nc(C)sc3c2)cc1C	-10	13	90*	80*	8	1.1	0.61*	1.5	-5	15	-5
O=C(N/N=C/c1cccs1)c1cccc2cc[nH]c12	/	7	28	57*	8	1.4	1.1	1.3	-16	20	1
COc1ccc2nc(NC(=O)Nc3ccccc3OC)sc2c1	-493	12	32	/	1	/	/	/	/	/	/
COc1ccc(-c2cnc(C(O)c3ccccc3)[nH]2)cc1 (stereo unspecified)	-90	0	/	65*	3	1.3	1	1.3	11	13	-2
Cc1ccc(Cl)c2c(N=Nc3ccccc3)c(O)[nH]c12	-115	14	35	58*	6	1.5	0.98	1.6	4	24	-9
O=C(CSC1CCc2ccccc21)NN=Cc1ccco1 (stereo unspecified)	-8	-3	/	/	/	/	/	/	/	/	/
Cc1c(N/N=C(\C#N)C(=O)c2ccc(Cl)cc2)c(=O)n(-c2ccccc2)n1C	32	/	-47	/	/	/	/	/	/	/	/
Cc1nn(Cc2ccccc2)c(Cl)c1C(=O)NCc1ccc(C)n1C	-5	-7	1	4	-4	/	/	/	/	/	/
COc1cc(/C=C/CO)ccc1O[C@@H]1O[C@H](CO)[C@@H](O)[C@H](O)[C@H]1O	/	-1	/	-2	-2	/	/	/	/	/	/
Cc1ccc(C)c(N2CCN(C(=O)CCc3nc(-c4ccccc4F)no3)CC2)c1	23	0	33	3	-3	/	/	/	/	/	/
O=C(Cc1ccccc1)N/N=C/c1ccccc1OCc1ccc(Cl)cc1	/	/	69	101*	/	1.2	?	2.7	-17	10	-14
O=C(Nc1ccccc1)N1CCCCN2[C@H](CO)[C@@H](c3ccc(-c4ccccc4)cc3)[C@@H]2C1	/	/	/	/	5[16.7 µM]	/	/	/	/	/	/
CCOC(=O)C(=O)c1c(-c2ccccc2)nc2ccccn12	8	-1	-21	/	1	/	/	/	/	/	/
O=C(C[C@@H]1C=C[C@H](NS(=O)(=O)c2ccc(F)cc2)[C@@H](CO)O1)N1CCC(Cc2ccccc2)CC1	8[16.7 µM]	/	/	-5	/	/	/	/	/	/	/
Cc1cccc(OCC(=O)OCC(=O)Nc2sccc2C(N)=O)c1	-6	2	-5	3	-5	/	/	/	/	/	/
COc1cc(OC)c2c(-c3cccc(-c4ccc(CO)cc4)c3)cc(=O)oc2c1	/	/	-77	-12	/	/	/	/	/	/	/
Oc1ccc(Br)cc1-c1cc(-c2ccccc2)n[nH]1	/	/	-1	/	6	/	/	/	/	/	/
CN1CCN(C(=O)C[C@H]2CC[C@@H]3[C@H](COC[C@@H](O)CN3C(=O)Nc3ccc4c(c3)OCO4)O2)CC1	10[16.7 µM]	/	/	3	5[16.7 µM]	/	/	/	/	/	/
N/C(=N\OC(=O)CC1CCCCC1)c1ccccn1	-47	/	88*	82*	1	1.4	?	1.6	-1	-24	8
CCCN(C)C[C@H]1Oc2cc(C#CCOC)ccc2S(=O)(=O)N([C@@H](C)CO)C[C@H]1C	-6[16.7 µM]	/	/	0	1[16.7 µM]	/	/	/	/	/	/
C=CCNc1oc(-c2ccc(OC)cc2)nc1C#N	-58	/	63	79*	-6	0.95	0.92	1.4	-2	10	-12
COc1ccc(NC(=O)N(C)C[C@@H]2Oc3c(NS(=O)(=O)c4cn(C)cn4)cccc3C(=O)N([C@@H](C)CO)C[C@H]2C)cc1	3[16.7 µM]	/	/	4	-2[16.7 µM]	/	/	/	/	/	/
NC(=O)c1ccc(CSc2nc3ccccc3s2)cc1	-30	19	55	54*	-4	1.4	0.87	1.7	-8	6	-12
SMILES	HIV Env fusion	Wnt act	MITF act	esBAF inh	miR122 inh	esBAF Ring1 qPCR	esBAF Fgf4 qPCR	esBAF Bmi1 qPCR	A549 tox SP	HepG2 cytotox SP	HEK293 cytotox SP
O=C(NCC[C@H]1CC[C@H](NC(=O)C2CC2)[C@@H](CO)O1)Nc1ccc(C(F)(F)F)cc1	-3[16.7 µM]	/	/	-1	/	/	/	/	/	/	/
C[C@@H]1CN([C@H](C)CO)C(=O)c2cc(NC(=O)Nc3ccccc3)ccc2O[C@@H](C)CCCCO[C@H]1CN(C)S(=O)(=O)c1cn(C)cn1	-12[16.7 µM]	/	/	0	12[16.7 µM]	/	/	/	/	/	/
COc1cccc(NC(=O)c2ccccc2-c2ccccc2C(=O)O)c1	0	0	/	-4	-1	/	/	/	/	/	/
Cc1ccc(-n2nnc(-c3cccnc3)n2)cc1	-134	22	102*	60*	/	1.2	1	1.5	-3	-10	16
N#Cc1c(/N=C/c2cccs2)sc2c1CCC2	-138	4	/	105*	0	1.1	?	1.2	-10	-9	-4
Cn1c2ccccc2c(=O)c2ccc(C#CC3(N)CCCCC3)cc21	-114	24	-13	-15	/	/	/	/	/	/	/
Fc1ccc2cc(-c3ccsc3)ncc2c1	-160	36*	73	60*	-5	1.3	0.82	1.6	2	-2	-6
O=C(O)C[C@H]1C[C@@H]2c3cc(NS(=O)(=O)c4ccccc4)ccc3O[C@@H]2[C@H](CO)O1	/	/	/	-5	-3[16.7 µM]	/	/	/	/	/	/
O=C1/C(=C/c2cccc3ccccc23)CCCc2ccccc21	-89	42*	52	57*	11	1.2	1.1	1.2	-11	1	0
O=C(Nc1ccc(SC(F)F)cc1)C12CCC(CC1)C2	-8	12	42	56*	3	1.2	?	1.7	-5	26	1
Cc1ccc(C(=O)NCC(=O)Nc2ccc3c(c2)CCC3)cc1	-12	-2	46	72*	/	0.89	0.88	1.4	-2	-8	-8
CNc1cnc(-c2ccc(F)c(F)c2F)cn1	-79	-1	/	73*	-1	1.1	0.96	1.5	-9	-17	-22
C[C@@H]1CN([C@H](C)CO)C(=O)c2cc(C3=CCCCC3)cnc2O[C@@H]1CN(C)C(=O)Nc1cccc(F)c1	9[16.7 µM]	/	/	11	14[16.7 µM]	/	/	/	/	/	/
CC1(C)C=Cc2cc(-c3coc4cc(O)cc(O)c4c3=O)cc(O)c2O1	/	23	35	68*	4	1.4	0.97	1.4	7	-41	-8
